Screens (PubChem BioAssay)
KCNQ2 inh: rat KCNQ2 potassium channel inhibitors, primary screen, cell-based, CHO-K1, FluxOR thallium flux, B-score | Potassium voltage-gated channel subfamily KQT member 2 (Rattus norvegicus), O88943 | 20 min; hits give low values | B-score at 10 µM | hit rate 1.1% among 310,000;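 active = fluorescence ratio B-score at most minus 3 library SDs, with starting brightness B-score within 2 library SDs, cut at about -5.5 in these data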
KCNQ2 enhance: potentiators of rat KCNQ2 potassium channel; Potassium voltage-gated channel subfamily KQT member 2 (Rattus norvegicus), O88943; CHO-K1 KCNQ2, FluxOR thallium flux fluorescence; hits give high values; B-score at 10 µM; hit rate 0.54% among 310,000; AID 2239, 2010;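 active = fluorescence ratio B-score at least 3 SD of library B-scores, with initial fluorescence B-score within 3 of them, cut at about 5.3 in these data; same plate scores as AID 2156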;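 also: B-score of peak minus minimum over baseline fluorescence ratio after K+ and Tl+ stimulus; positive B-score means potentiation of KCNQ2 with more thallium influx and brighter signal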
* hit, by the source's call; i = inactive; nt = not tested or not shown. This is a sample that favours compounds with a hit; in the whole collection about 1.6% have one here.

SMILES	KCNQ2 inh	KCNQ2 enhance
Clc1ccc(CSc2nncn2-c2ccc3c(c2)OCCO3)cc1	-7.7*	-7.7
COc1ccc(C)cc1NC(=O)CNC(c1ccccc1)c1ccc(C)cc1 (stereo not drawn)	i	nt
COc1ccc(CN(C(C)=O)c2cccc(C)c2C)cc1	i	nt
CCOC(=O)C(C)Oc1c(C(=O)OC)sc2ncccc12 (stereo not drawn)	i	1.2
CN1C(=O)/C(=C/c2ccccc2Cl)Sc2ccc(C(=O)NCc3cccnc3)cc21	i	nt
CCC(C)c1ccc(NC(=O)COc2c(F)c(F)c(C(F)(F)F)c(F)c2F)cc1 (stereo not drawn)	i	6.1*
Cc1ccc2nc(Nc3ccc(Cl)cc3)c3nncn3c2c1	i	0.11
COc1ccc(C(=O)Cn2c(=N)n(C)c3ccccc32)cc1	i	nt
COc1cc(-c2nc(C(=O)NCC3CCCO3)cc3c2[nH]c2ccccc23)cc(OC)c1OC (stereo not drawn)	-6.7*	-6.7
CCCCC1(Cc2ccc([N+](=O)[O-])cc2)C(=O)N(c2ccccc2)N(c2ccccc2)C1=O	-6*	-6
O=C(CN1CCC(O)(c2ccc3c(c2)OCO3)CC1)OC1CCCCC1	i	nt
CC1CC(C)CN(C(=O)c2ccc3c(c2)N(Cc2ccccc2)CCS3)C1 (stereo not drawn)	-6.2*	-6.2
COc1ccccc1/C=C/CN1CCCC(CO)(Cc2cccc(Cl)c2)C1 (stereo not drawn)	i	nt
CCOC(=O)C(=CNc1ccc(S(N)(=O)=O)cc1)C(=O)OCC	i	nt
O=C(Nc1ccc2[nH]c(=S)sc2c1)Nc1ccccc1F	i	40*
N#CC(c1cccc(Cl)c1)c1ccc2c(C(F)(F)F)cc(C(F)(F)F)nc2n1 (stereo not drawn)	i	15*
CCNC(=O)CSc1nnc(C2CC2)n1-c1ccccc1	i	nt
CCOc1ccc(N(CC(=O)N/N=C/c2cccnc2)S(C)(=O)=O)cc1	i	0.68
Nc1nc(Nc2cccc(F)c2)nc(NCc2ccco2)c1[N+](=O)[O-]	i	nt
COc1ccc(CC(=O)NCc2nnc(SCCOc3ccccc3)n2C)cc1	i	nt
Cc1cc(Cl)ccc1NC(=O)CSc1nnc(Cc2cccs2)n1Cc1ccco1	-6.3*	-6.3
O=C(COC(=O)Cc1ccc(Cl)cc1)Nc1ccc(OC(F)F)cc1	i	nt
CCN(CC)C(=O)Cn1cc(S(=O)(=O)CC(=O)N2CCOCC2)c2ccccc21	i	0.44
O=C(Nc1nccs1)c1ccc(COc2c(F)c(F)cc(F)c2F)cc1	i	0.15
O=C(CSCc1ccc(Cl)cc1)NCCSCc1ccco1	-6.4*	-6.4
SMILES	KCNQ2 inh	KCNQ2 enhance
CCOC(=O)c1ccc(NC(=O)CN2CCN(C(=O)C3CCCO3)CC2)cc1 (stereo not drawn)	i	nt
CC(C)N(C(=O)CSc1nc2ccccc2n1-c1ccccc1)C(C)C	-6*	-6
CC1=Nc2ccccc2N=C(NC(=O)CN2CCN(c3ccccc3)CC2)C1c1ccccc1 (stereo not drawn)	-6.5*	-6.5
O=C(COc1ccc2ccccc2c1)NNC(=O)Nc1ccccc1F	i	nt
CCOCCN1CCN(C(=O)CN2CCCC2=O)CC1	i	nt
CC(C)CCN1CCN=C1Nc1ccccc1	i	1.7
COC(=O)CN(C)C(=O)c1ccc(OC2CCN(S(=O)(=O)N(C)C)CC2)cc1	i	0.83
COc1cc(/C=C(/NC(=O)c2ccccc2)C(=O)Nc2ccccc2)c([N+](=O)[O-])cc1OC	-6.6*	-6.6
O=C(c1ccc(OCCN2CCCCC2)cc1)c1c(-c2ccc(O)cc2)sc2cc(O)ccc12	-6*	-6
Cc1cc(/C=C2\C(=N)N3N=C(S(C)(=O)=O)SC3=NC2=O)c(C)n1Cc1ccccc1	i	1.2
Cc1ccc(C(C)C)c(OCCCN(C)Cc2ccccc2)c1	i	nt
COCc1cc(Sc2ccc(Cl)cc2)nc(-c2ccccc2)n1	-5.9*	-5.9
CC(C)(C)OC(=O)NCCc1nnc(SCc2c(Cl)cccc2Cl)o1	i	nt
Cc1nc(N2CCN(c3ccccn3)CC2)c2c(C)c(C(=O)Nc3ccc(Br)cc3C)sc2n1	-6*	-6
CCN(C(=O)COC(=O)c1cc(-c2cccc3ccccc23)nc2ccccc12)C1CCS(=O)(=O)C1 (stereo not drawn)	i	1.2
Cn1c(=O)c([N+](=O)[O-])c(Cl)c2ccccc21	-6.2*	-6.2
Cc1ccc(C)c(N2CCN(C(=O)c3ccc(CS(=O)(=O)c4ccccc4C)o3)CC2)c1	-6.5*	-6.5
CCNC(=O)c1ccccc1NC(=O)C1CC(=O)N(C(C)C)C1 (stereo not drawn)	i	nt
O=C(NC1CCCCCC1)C1Cc2ccccc2CN1C(=O)c1ccco1 (stereo not drawn)	i	nt
CCCN(C(=O)c1c(CC)noc1C)c1c(N)n(Cc2ccccc2)c(=O)[nH]c1=O	i	nt
O=C(N/C=C\c1ccccc1)NCc1ccc(Cl)cc1Cl	i	nt
Cc1ccc(C(=O)c2ccc(C)cc2)cc1	i	nt
CC(C)CCN1C(Nc2ccccc2)=NC[C@@H]1Cc1ccccc1	i	nt
c1ccc(CCn2c3ccccc3c3nnc(SCc4ccc5nonc5c4)nc32)cc1	-6.2*	-6.2
COc1cc(NC(=O)c2cc(C)nc3ccccc23)cc(OC)c1OC	i	nt
SMILES	KCNQ2 inh	KCNQ2 enhance
CCCN(CCC)CC(O)Cn1cc(/C=C/C(=O)c2cccs2)c2ccccc21 (stereo not drawn)	i	nt
O=C(CCC1CCCC1)NNC(=O)c1ccccc1O	i	0.18
O=C(Nc1ccc(Cl)cc1)Nc1ccc(N2CCOCC2)cc1	i	nt
O=C(C1CC1)N(CCN(Cc1ccccc1)C(=O)C1CC1)Cc1ccccc1	-7.1*	-7.1
Fc1ccc(-n2c(CN3CCCCC3)n[nH]c2=S)cc1	i	0.41
O=C(CSc1nc(N2CCCCC2)nc(N2CCCCC2)n1)N1CCc2ccccc21	i	14*
O=C(COc1ccccc1Cl)NC1CC1	i	nt
CC(C)c1ccc(/C=C(\NC(=O)c2ccccc2)C(=O)NCCCN2CCOCC2)cc1	i	0.07
COc1cc(C(=O)NC(=S)Nc2ccccc2N2CCOCC2)cc(OC)c1OC	i	nt
Cc1ccc(S(=O)(=O)NC(=O)Nc2ccc(C)cn2)cc1	i	nt
CCCCOc1cccc(C2/C(=C(/O)c3ccc4c(c3)CC(C)O4)C(=O)C(=O)N2CCN2CCOCC2)c1 (stereo not drawn)	i	nt
CCOC(=O)N1CCN(CCC(=O)c2ccc(Cl)cc2)CC1	-6.7*	-6.7
CCC1=NN(C(=O)c2ccc(Cl)cc2)C(O)(c2ccccc2)C1 (stereo not drawn)	i	4.6
O=C(O)CCC(=O)NN1C(=O)c2ccccc2NC1c1ccc(F)cc1 (stereo not drawn)	i	nt
Cc1ccc(S(=O)(=O)NCCC(=O)N2CCCCCC2)cc1	i	0.07
COC(=O)CN(c1ccccc1)S(=O)(=O)c1ccc(F)cc1	i	0.02
